Source: PubChem BioAssay (NCI)
This is part of a sample that, as a whole, favours compounds with a hit. Of some 83,000 tested, about 20% had one in any assay.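 Compound tested at a single concentration for 48 hours in 96-well plates; a percent growth value below 10 was scored as active.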 A number with no mark means an inactive call. Active and inactive are the calls of the source.

What was measured:
Experiment in all cases: NCI-60 one-dose screen, 48 h (100 = growth as untreated, 0 = no growth, -100 = all killed)
Conditions in all cases: 10 µM unless noted
HCT-15 colon = tested on: HCT-15 colon
HT29 colon = tested on: HT29 colon
SNB-75 CNS = tested on: SNB-75 CNS
SNB-19 CNS = tested on: SNB-19 CNS
U251 CNS = tested on: U251 CNS
PC-3 prostate = tested on: PC-3 prostate
SK-MEL-5 melanoma = tested on: SK-MEL-5 melanoma
UACC-62 melanoma = tested on: UACC-62 melanoma
LOX IMVI melanoma = tested on: LOX IMVI melanoma
SK-MEL-28 melanoma = tested on: SK-MEL-28 melanoma
EKVX NSCLC = tested on: EKVX NSCLC
SN12C renal = tested on: SN12C renal
UO-31 renal = tested on: UO-31 renal
TK-10 renal = tested on: TK-10 renal
ACHN renal = tested on: ACHN renal
CAKI-1 renal = tested on: CAKI-1 renal
A498 renal = tested on: A498 renal
CCRF-CEM leukemia = tested on: CCRF-CEM leukemia
MOLT-4 leukemia = tested on: MOLT-4 leukemia
SK-MEL-2 melanoma = tested on: SK-MEL-2 melanoma

SMILES | growth (HCT-15 colon) | growth (HT29 colon) | growth (SNB-75 CNS) | growth (SNB-19 CNS) | growth (U251 CNS) | growth (PC-3 prostate) | growth (SK-MEL-5 melanoma) | growth (UACC-62 melanoma) | growth (LOX IMVI melanoma) | growth (SK-MEL-28 melanoma) | growth (EKVX NSCLC) | growth (SN12C renal) | growth (UO-31 renal) | growth (TK-10 renal) | growth (ACHN renal) | growth (CAKI-1 renal) | growth (A498 renal) | growth (CCRF-CEM leukemia) | growth (MOLT-4 leukemia) | growth (SK-MEL-2 melanoma)
O=C(CSc1nc2ccc([N+](=O)[O-])cc2[nH]1)Nc1cccc(C(F)(F)F)c1 | 23.5% | 11.3% | 25.5% | 15.2% | 16.4% | 9.66% (active) | -1.54% (active) | 6.34% (active) | 26.9% | 22.2% | 23.9% | 9.37% (active) | 8.44% (active) | 25.1% | 16% | 1.15% (active) | -6.75% (active) | 19% | 8.77% (active) | –
C=C(C)[C@@H]1CC[C@]2(C(=O)OC)CC[C@]3(C)[C@H](CC[C@@H]4[C@@]5(C)C/C(=C/NC(N)=S)C(=O)C(C)(C)[C@@H]5CC[C@]43C)[C@@H]12 | 92.8% | 71% | 118% | 97.1% | 90.7% | 67.6% | 87.1% | 87.4% | 90.2% | 98.9% | 91.3% | 58.9% | 73.4% | – | 77.6% | 66.4% | 114% | 84.7% | 70.3% | –
C[C@]12C=CC(=O)C=C1CCC1C2[C@@H](O)C[C@@]2(C)C1CC[C@]2(O)C(=O)COC(=O)CCC(=O)O (some centres not stated) | 105% | 105% | 120% | 104% | 103% | 93.4% | 113% | 104% | – | 107% | 74.2% | 74.2% | 92.2% | 116% | 102% | 82.5% | 89.2% | 60.9% | 100% | 117%
O=C1c2c(c3c4ccc(Br)cc4oc3c3[nH]c4ccccc4c23)C(=O)N1O | 19% | 8.99% (active) | 4.21% (active) | 29.7% | 22.8% | 40.9% | -71.8% (active) | -2.55% (active) | – | -0.104% (active) | 66.6% | 14.5% | 13.8% | 121% | 22.8% | 29% | 13.1% | 11.4% | 11.2% | 20%
Cc1cc(N)c2cc(NC(=O)/C=C\c3ccccc3Cl)ccc2n1 | 10.9% | -64.4% (active) | -90.8% (active) | -86.3% (active) | -85.9% (active) | -91.5% (active) | -94.9% (active) | -80.9% (active) | -75.1% (active) | -96.1% (active) | -71.8% (active) | -81.7% (active) | -72.1% (active) | -90% (active) | -85% (active) | -76% (active) | -88.3% (active) | -74.2% (active) | -53.2% (active) | –
O=C1NCCC12CCN(c1c(Cl)cncc1-c1ccc(O)cc1)CC2 | 105% | 94.2% | 112% | 98.9% | 94.9% | 98.8% | 94.4% | 90.2% | 87.7% | 103% | 86.4% | 99.6% | 77.8% | 86.9% | 70.2% | 90.3% | 85% | 98.9% | 102% | –
O=S(=O)(Nc1cc(Br)c(O)c2ccccc12)c1ccc(F)cc1 | 86.8% | 113% | 100% | 108% | 35.4% | 32% | 48.9% | 54.2% | – | 81.1% | 109% | 49.3% | 48.5% | 123% | 71.2% | 80.5% | 89.9% | 11% | -40.3% (active) | 87.8%
Oc1ccc(CN2CCC(N3CCCCC3)CC2)c2cccnc12 | 18% | 105% | 25.4% | 23.7% | 17.6% | 17.9% | -29.4% (active) | 14.9% | – | 33.4% | 45.6% | 22.2% | 5.93% (active) | -58.5% (active) | 8.86% (active) | 44% | 71.3% | 35.8% | 41.2% | 2.95% (active)
CCCCCOc1ccc(C(=O)/C(Br)=C/C(=O)O)cc1 | 89.1% | 105% | 73.8% | 98.8% | 86.7% | 99.6% | 104% | 90.9% | 86.4% | 87.4% | 103% | 102% | 98.6% | 125% | 94.3% | 81.1% | 86.2% | 80.5% | 65.4% | –
C#Cc1cccc(Nc2ncnc3ccc(-c4cncc(NS(C)(=O)=O)c4)cc23)c1 | 55.9% | 20.7% | 30.6% | 35.2% | 4.32% (active) | – | -75.7% (active) | 33.4% | 7.21% (active) | 41.4% | 4.65% (active) | 24.2% | 38.4% | -3.64% (active) | 33.2% | 54.9% | -10.7% (active) | 14% | -28.3% (active) | -39.7% (active)
c1ccc(C2=NN[C@H](c3cn(-c4ccccc4)nc3-c3ccccc3)C2)cc1 | 86.5% | 65.2% | -32.7% (active) | 55% | 7.2% (active) | – | 64% | 90.3% | 24.4% | 50.2% | 41.4% | 46.6% | 9.32% (active) | 17.9% | -4.87% (active) | 4.95% (active) | 54.5% | 89.3% | 80.5% | 54.8%
COc1ccc(NC(=O)c2sc3nc(C)c(C(=O)/C=C/c4cccc(OC)c4)cc3c2N)cc1 | -12.8% (active) | 1.21% (active) | 11.2% | 8.88% (active) | 1.61% (active) | 55.2% | 71.3% | 56.6% | – | 80.7% | 93.5% | 19.7% | 27.1% | 82.2% | 52.3% | 32.9% | 14.3% | 7.32% (active) | 33.1% | –
O=C(O)CNC1=C(Cl)C(=O)c2ccccc2C1=O | 100% | 103% | 86.5% | 96.5% | 91.1% | – | 112% | 93.6% | 84% | 113% | 98.6% | 92.7% | 58.9% | 110% | 91.2% | 76.7% | 102% | 91.4% | 100% | 100%
O=C(O)[C@@H]1c2ccccc2-c2ccccc2[C@H]1C(=O)O | 101% | 102% | 93.3% | 100% | 106% | – | 110% | 96% | 99.3% | 102% | 100% | 99.6% | 66.3% | – | 98.7% | 96.5% | 96.6% | 87.1% | 107% | 123%
C=C1C(=O)O[C@H]2[C@H]1CC/C(COC(=O)NCc1ccc(Cn3c(=O)sn(CCI)c3=O)cc1)=C\CC[C@@]1(C)O[C@@H]21 | 41.1% | 39.8% | 81.2% | 97.2% | 73.3% | – | 98.8% | 65.4% | 35.1% | 55.5% | 91% | 70.3% | 68.3% | 0.429% (active) | 27.7% | 7% (active) | 120% | -16.1% (active) | -6.69% (active) | 73.9%
